Assay [1] relates to PRMT1 (protein arginine N-methyltransferase 1). The assay is described as follows: PRMT1 binders on small-molecule microarrays, primary screen, biochemical, small-molecule microarray, 635 nm fluorescence (AID 1088).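 Also: binding of Prmt1 protein to compounds spotted on small-molecule microarray slides.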 Conditions: small-molecule microarray binding, higher = more signal.
The nature of assay [2]: yeast growth modulation, basal conditions, primary screen, YJM789 clinical isolate, OD600, 24 h (AID 1089).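 Also: growth of clinical yeast isolate S. cerevisiae YJM 789 seeded 1000 cells per well; test concentration not given here.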 The note with it: S. cerevisiae YJM789 growth, higher = more signal, called active from +8 up or from −8 down.
Assay [3] in a line: fission yeast growth modulation, primary screen, strain 972, OD600, 24 h, no modulator (AID 1090).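 Also: basal condition with compound alone and no growth modifier present; test concentration not given here.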 The note with it: S. pombe 972 growth, higher = more signal, called active from +8 up or from −8 down.
A short description of assay [4]: S. cerevisiae growth modulation with rapamycin, primary screen, strain BY4716, OD600, 96 h (AID 1091). Also: test concentration not given here. Conditions: higher = more signal, called active from +8 up or from −8 down.
For assay [5], the target named is Torsin-1A-interacting protein 2 (Homo sapiens) (UniProt Q8NFQ8). The experiment in a line: LULL1 binders on small-molecule microarray, primary screen, cell lysate, human LULL1 lysate, 635/667 nm fluorescence (AID 1092).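 Also: probe is lysate of COS7 cells overexpressing human LULL1; score merges per-feature 667 nm fluorescence with signal-to-noise.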 Conditions: hLULL1 lysate binding, 635 nm fluorescence, higher = more signal.
Torsin-1A-interacting protein 2 (Homo sapiens), sequence (Q8NFQ8 whole entry, looked up): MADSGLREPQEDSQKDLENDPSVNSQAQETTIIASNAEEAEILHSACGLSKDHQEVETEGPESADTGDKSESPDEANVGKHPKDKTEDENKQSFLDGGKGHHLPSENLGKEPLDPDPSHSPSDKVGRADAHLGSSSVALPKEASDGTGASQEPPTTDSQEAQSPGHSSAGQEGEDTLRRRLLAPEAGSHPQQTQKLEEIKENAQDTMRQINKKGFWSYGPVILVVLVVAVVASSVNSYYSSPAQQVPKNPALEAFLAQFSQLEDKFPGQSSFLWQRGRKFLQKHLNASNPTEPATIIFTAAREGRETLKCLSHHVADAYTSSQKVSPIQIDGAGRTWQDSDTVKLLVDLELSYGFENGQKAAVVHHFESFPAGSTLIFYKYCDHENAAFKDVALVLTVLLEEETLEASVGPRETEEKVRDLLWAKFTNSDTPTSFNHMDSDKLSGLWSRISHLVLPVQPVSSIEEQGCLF
The nature of assay [6]: E. coli growth modulation, two-sided OD650, primary screen, E. coli filamentation project, strain DRC41, 24 h (AID 1093).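 Also: MC1000 strain lacking acrAB efflux and sulA so SOS filamentation is blocked; test concentration not given here.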 Conditions: OD650, 24 h, higher = more signal, called active from +8 up or from −8 down.
Assay [7] in a line: small-molecule microarray binders of probe aLefty2, primary screen, biochemical, biotinylated probe, 635/667 nm fluorescence (AID 1094).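 Also: score merges spot fluorescence near 667 nm with spot signal-to-noise ratio.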 Conditions: higher = more signal.
Assay [8] deals with Noggin (protein binding on small-molecule microarray). The experiment in a line: Noggin binders on small-molecule microarray, primary screen, biochemical, 635/667 nm fluorescence (AID 1095).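 Also: score merges 667 nm feature fluorescence with signal to noise over triplicate slides.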 Conditions: 635 nm fluorescence, higher = more signal.
Assay [9] addresses Neurogenic locus notch homolog protein 3 (Homo sapiens) (UniProt Q9UM47). The experiment in a line: NOTCH3 binders on small-molecule microarray, primary screen, biochemical, 635/667 nm fluorescence (AID 1096). Conditions: NOTCH3 binding, 635 nm fluorescence, higher = more signal.
Assay [10] in a line: small-molecule microarray binders of probe aEGFR, primary screen, biochemical, biotinylated probe, 635/667 nm fluorescence (AID 1097).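 Also: probe is a biotinylated anti-EGFR antibody binding compounds printed on slides; score combines fluorescence near 667 nm and signal to noise of each spot.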 Conditions: higher = more signal.

The source made the active and inactive calls.

Neurogenic locus notch homolog protein 3 (Homo sapiens), sequence (Q9UM47 whole entry, looked up): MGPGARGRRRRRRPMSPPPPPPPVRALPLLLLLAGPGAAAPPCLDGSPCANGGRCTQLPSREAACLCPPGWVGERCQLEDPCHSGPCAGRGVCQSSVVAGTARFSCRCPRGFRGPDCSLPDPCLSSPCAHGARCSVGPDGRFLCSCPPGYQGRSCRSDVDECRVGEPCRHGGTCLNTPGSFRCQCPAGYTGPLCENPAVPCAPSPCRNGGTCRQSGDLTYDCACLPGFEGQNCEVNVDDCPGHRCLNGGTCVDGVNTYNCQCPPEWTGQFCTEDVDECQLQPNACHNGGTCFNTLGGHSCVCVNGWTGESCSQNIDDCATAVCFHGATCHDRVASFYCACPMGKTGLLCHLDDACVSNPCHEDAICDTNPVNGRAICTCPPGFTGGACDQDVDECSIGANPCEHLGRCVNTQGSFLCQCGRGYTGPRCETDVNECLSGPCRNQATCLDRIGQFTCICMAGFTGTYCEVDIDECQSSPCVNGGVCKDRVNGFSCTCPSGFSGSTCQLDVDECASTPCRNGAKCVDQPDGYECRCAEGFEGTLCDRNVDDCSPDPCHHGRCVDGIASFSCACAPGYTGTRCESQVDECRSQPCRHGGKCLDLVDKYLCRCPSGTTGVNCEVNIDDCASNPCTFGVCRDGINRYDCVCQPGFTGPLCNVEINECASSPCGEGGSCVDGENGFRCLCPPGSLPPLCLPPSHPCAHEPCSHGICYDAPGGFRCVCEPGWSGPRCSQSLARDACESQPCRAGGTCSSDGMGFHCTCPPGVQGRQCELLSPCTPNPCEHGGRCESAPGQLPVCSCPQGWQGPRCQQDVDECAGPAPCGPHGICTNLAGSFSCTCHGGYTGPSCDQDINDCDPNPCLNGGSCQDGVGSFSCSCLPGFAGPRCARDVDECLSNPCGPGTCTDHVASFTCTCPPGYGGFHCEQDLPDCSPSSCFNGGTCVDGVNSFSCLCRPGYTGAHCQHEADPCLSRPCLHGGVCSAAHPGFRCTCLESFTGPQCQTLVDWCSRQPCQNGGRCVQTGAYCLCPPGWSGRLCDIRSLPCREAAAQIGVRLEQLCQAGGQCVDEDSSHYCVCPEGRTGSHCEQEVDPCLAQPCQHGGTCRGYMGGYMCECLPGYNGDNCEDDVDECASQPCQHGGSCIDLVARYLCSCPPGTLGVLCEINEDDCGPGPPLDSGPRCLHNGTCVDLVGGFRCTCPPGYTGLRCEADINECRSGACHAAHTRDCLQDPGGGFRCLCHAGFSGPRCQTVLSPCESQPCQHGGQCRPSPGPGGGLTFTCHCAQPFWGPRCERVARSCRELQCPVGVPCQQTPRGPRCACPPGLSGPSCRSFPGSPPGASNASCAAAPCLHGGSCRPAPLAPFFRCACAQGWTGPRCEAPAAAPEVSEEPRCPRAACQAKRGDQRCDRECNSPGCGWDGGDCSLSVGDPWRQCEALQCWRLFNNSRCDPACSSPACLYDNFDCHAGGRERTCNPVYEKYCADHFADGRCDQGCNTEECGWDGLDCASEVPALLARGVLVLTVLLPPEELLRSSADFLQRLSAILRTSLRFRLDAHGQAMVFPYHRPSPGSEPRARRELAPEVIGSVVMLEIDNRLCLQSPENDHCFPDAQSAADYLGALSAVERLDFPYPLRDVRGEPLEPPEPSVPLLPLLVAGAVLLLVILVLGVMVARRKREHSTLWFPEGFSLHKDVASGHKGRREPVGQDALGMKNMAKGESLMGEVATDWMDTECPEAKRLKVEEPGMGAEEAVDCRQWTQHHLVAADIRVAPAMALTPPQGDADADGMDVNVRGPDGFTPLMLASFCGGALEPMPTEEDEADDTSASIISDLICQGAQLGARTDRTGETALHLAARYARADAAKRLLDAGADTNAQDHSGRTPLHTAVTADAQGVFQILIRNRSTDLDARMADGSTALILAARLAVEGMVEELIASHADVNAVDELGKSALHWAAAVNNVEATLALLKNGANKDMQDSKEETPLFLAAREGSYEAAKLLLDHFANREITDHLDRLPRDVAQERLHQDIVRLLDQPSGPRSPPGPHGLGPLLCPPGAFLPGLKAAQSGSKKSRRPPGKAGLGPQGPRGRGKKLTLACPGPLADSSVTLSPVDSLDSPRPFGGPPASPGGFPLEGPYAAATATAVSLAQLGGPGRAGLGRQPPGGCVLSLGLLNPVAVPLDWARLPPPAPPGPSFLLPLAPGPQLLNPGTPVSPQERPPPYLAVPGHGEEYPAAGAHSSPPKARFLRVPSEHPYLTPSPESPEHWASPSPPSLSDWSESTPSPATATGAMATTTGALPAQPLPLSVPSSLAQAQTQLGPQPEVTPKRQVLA

In the case of `COCCOC(=O)N1C(=O)[C@@]2(c3cc(C#CCC(C(=O)OC)C(=O)OC)ccc31)[C@H](C(=O)N1CCCCCCC1)[C@H]1C(=O)O[C@H](c3ccccc3)[C@H](c3ccccc3)N1[C@@H]2c1ccc(OCCO)cc1`, the composite z-score in assay [1] amounted to 1.54; in assay [5], 4.11; in assay [7] it was 1.66; in [8], 2.02; in assay [9], 1.05; in assay [10], 1.26. Moreover, the z-score in [2] is 1.47 (inactive); in assay [3] it was 0.168 (inactive); in assay [4], 2.66 (inactive); in [6], 0.275 (inactive).

`CC(C)Cc1ccc(CN2CC[C@@H](NS(=O)(=O)c3ccccc3)C2)cc1`: the composite z-score is 1.01 in assay [1]; 0.846 in assay [5]; -0.296 in [7]; 0.864 in [8]; 0.12 in assay [9]; -0.154 in [10]. Further, the z-score in assay [2] is -14.6 (active); in [3], -20.9 (active); in assay [4] it was -3.57 (inactive); in assay [6], -19.6 (active).

In the case of `C=CCC(OC(C)=O)[C@@H]1[C@@H](N(Cc2ccc(-c3cccc(C(F)(F)F)c3)o2)C(=O)c2ccc(C)cc2)c2cc(OCCCO)ccc2N1C(=O)c1ccc(-c2ccccc2)cc1` (stereo not given in full), the composite z-score in assay [1] was 0.0003; in [5], 0.476; in assay [7], -0.194; in assay [8], 0.507; in assay [9] it was 0.46; in assay [10], -0.139. In addition, the z-score is 0.0652 (inactive) in assay [2], -1.07 (inactive) in [3], 0.271 (inactive) in assay [4] and 1.03 (inactive) in [6].

`CC(C)NC(=O)[C@@H]1c2ccccc2C(=O)N(Cc2ccccc2Cl)[C@H]1c1ccc(CO)cc1`: the composite z-score in assay [1] is 1.4; in assay [5] it was 1.8; in assay [7], -0.053; in assay [8], -0.384; in assay [9], 0.143; in assay [10], -0.287. Further, the z-score in assay [2] is 0.759 (inactive); in assay [3] it was 0.247 (inactive); in [4], 0.173 (inactive); in assay [6], 1.19 (inactive).

`C=CCNC(=O)[C@@H]1[C@H]2C(=O)O[C@H](c3ccccc3)[C@H](c3ccccc3)N2[C@H](c2ccc(OCCO)cc2)[C@@]12C(=O)Nc1ccccc12`: the composite z-score in assay [1] is 1.55; in assay [5], 2.46; in assay [7] it was -0.175; in assay [8] it was 1.28; in [9], 1.09; in [10] it was -0.197. Besides, the z-score was -1.2 (inactive) in assay [2], 0.406 (inactive) in assay [3], 2.21 (inactive) in [4] and 0.462 (inactive) in assay [6].

For the molecule `C=CC(=C)C1=CCO[C@@H]1[C@H]1CCCN1S(=O)(=O)c1ccccc1[N+](=O)[O-]`, the composite z-score was 0.921 in [1]; 0.86 in assay [5]; -0.0416 in assay [7]; 0.35 in [8]; 1.11 in [9]; -0.115 in assay [10]. The z-score was -0.358 (inactive) in [2], 0.131 (inactive) in [3], -0.184 (inactive) in assay [4] and 0.301 (inactive) in [6].

Take `COCCOC(=O)N1C(=O)[C@@]2(c3cc(C#CCC(C(=O)OC)C(=O)OC)ccc31)[C@H](c1ccc(O)cc1)N1[C@H](c3ccccc3)[C@H](c3ccccc3)OC(=O)[C@H]1[C@@H]2C(N)=O`: the composite z-score in assay [1] is 1.28; in [5], 3.06; in assay [7], 0.216; in assay [8], 0.604; in [9] it was 0.828; in assay [10] it was 0.0717. The z-score in assay [2] is -0.151 (inactive); in [3], 0.431 (inactive); in assay [4], 0.291 (inactive); in assay [6], -0.138 (inactive).

As for `O=C1C[C@]2(c3ccc([N+](=O)[O-])cc3)C(=O)N(CC(F)(F)F)c3cc(CO)ccc3[C@H]2N1CC12CC3CC(CC(C3)C1)C2`, the composite z-score in [1] is 1.08; in assay [5], 2.49; in assay [7], -0.145; in assay [8], 0.363; in assay [9], -0.234; in [10] it was -0.0972. Further, the z-score is 0.116 (inactive) in assay [2], 1.21 (inactive) in assay [3], -1.69 (inactive) in [4] and -0.577 (inactive) in assay [6].

As to `C=CC(COC(C)=O)NS(=O)(=O)c1ccc(Br)cc1` (stereo not given), the composite z-score in assay [1] worked out at 0.1; in assay [5], 0.185; in assay [7] it was 0.0216; in assay [8] it was 0.598; in assay [9] it was 0.604; in [10] it was 0.0749. Further, the z-score was -0.141 (inactive) in [2], -0.467 (inactive) in assay [3], -0.9 (inactive) in assay [4] and -0.975 (inactive) in assay [6].

With `O=C/C=C/c1ccc2c(c1)OCO2`, the composite z-score was 0.274 in assay [1]; -0.857 in assay [5]; -0.151 in assay [7]; 0.542 in assay [8]; 0.0863 in assay [9]; -0.0978 in [10]. Also, the z-score in assay [2] is -3.66 (inactive); in assay [3], -16.7 (active); in [4], -1.69 (inactive); in [6] it was -1.98 (inactive).

With `C[C@]1(C(=O)NCc2ccccc2)c2ccccc2C(=O)N(Cc2ccc(OC(F)(F)F)cc2)[C@H]1c1ccc(CO)cc1`, the composite z-score was -0.0073 in assay [1]; 2.06 in assay [5]; -0.0719 in [7]; 0.0824 in assay [8]; -0.184 in assay [9]; -0.0689 in [10]. Besides, the z-score in assay [2] was -0.913 (inactive); in assay [3], -0.935 (inactive); in assay [4], -0.67 (inactive); in assay [6], 1.36 (inactive).

As to `COC(=O)C1=CC(CCCO)=CC(C2CC2)N(Cc2sc3ccccc3c2Cl)C=C1C(=O)OC` (stereo not given), the composite z-score was determined as 1.54 in assay [1]; 3.36 in [5]; 0.198 in assay [7]; 0.346 in assay [8]; 1.16 in [9]; 0.0746 in assay [10]. The z-score in [2] is 0.258 (inactive); in assay [3], -3.05 (inactive); in assay [4] it was -1.55 (inactive); in assay [6] it was 0.404 (inactive).

Turning to `C=C(COC)/C(=C/C[C@H](OC(=O)c1ccncc1)c1cccc(OCCO)c1)c1cc(C(=O)OC)ccc1OC`, the composite z-score in [1] was 1.48; in assay [5] it was 1.95; in assay [7] it was -0.128; in [8] it was 0.604; in assay [9] it was 0.679; in [10], -0.139. Besides, the z-score in [2] was 0.447 (inactive); in assay [3] it was -1.01 (inactive); in [4], -0.429 (inactive); in assay [6] it was 0.973 (inactive).

As to `COCCOC(=O)N1C(=O)[C@@]2(c3cc(C#CCNC(N)=O)ccc31)[C@H](C(=O)N1CCc3cc(OC)c(OC)cc3C1)[C@H]1C(=O)O[C@H](c3ccccc3)[C@H](c3ccccc3)N1[C@@H]2c1ccc(OCCO)cc1`, the composite z-score in assay [1] is 1.08; in assay [5], 0.277; in assay [7], -0.0163; in [8] it was 1.3; in [9] it was 1.13; in assay [10] it was -0.0734. For the same molecule, the z-score is 0.854 (inactive) in [2], 0.575 (inactive) in assay [3], 4.41 (inactive) in [4] and 0.692 (inactive) in assay [6].

For the molecule `Cc1ccc([C@H]2C(C(=O)O)=C[C@@H](C)N2S(=O)(=O)c2ccc(C)cc2)cc1`, the composite z-score in assay [1] was 0.896; in assay [5], 3.71; in [7] it was 0.0754; in [8] it was -0.24; in assay [9] it was -0.546; in [10] it was -0.165. Also, the z-score in assay [2] is -0.495 (inactive); in assay [3], -0.812 (inactive); in assay [4] it was -0.422 (inactive); in assay [6], -0.291 (inactive).

As for `NCCCCCCNC(=O)[C@H]1C[C@H]2C(=O)NCC(=O)N2[C@H]1c1cccc(OCCO)c1`, the composite z-score in [1] was 1.58; in [5], 1.59; in assay [7], 0.0537; in assay [8], 1.5; in assay [9] it was 1.15; in assay [10], -0.034. Moreover, the z-score is 0.23 (inactive) in assay [2], -1.12 (inactive) in assay [3], -0.442 (inactive) in assay [4] and 1.1 (inactive) in assay [6].

As for `O=C1c2ccccc2[C@@]2(Cc3ccccc3N(Cc3ccccc3)C2=O)[C@H](c2ccc(CO)cc2)N1C1CCCCC1`, the composite z-score in [1] is 1.21; in assay [5], 0.525; in assay [7], -0.239; in assay [8] it was 0.61; in [9] it was 0.269; in assay [10] it was -0.2. For the same molecule, the z-score in [2] was -0.676 (inactive); in assay [3], 1.1 (inactive); in assay [4] it was -0.619 (inactive); in [6], -0.0011 (inactive).

Values taken from PubChem BioAssay.
